# Screens as filed in PubChem.
# IL1B secr inh = inhibitors of inflammasome signaling (IL-1 beta secretion); actives 4.7% (n = 360,000); activity change, % at 57.5 µM; THP-1 LPS/ATP IL-1B secretion, AlphaLISA, 16 h; hits give low values; in the data active = activity change below about -50%; inconclusive = mostly about -30% to -49%
#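 THP-1 cells pretreated 1 hr with compounds (up to 57.5 uM final), then stimulated with LPS (250 ng/mL final) plus ATP (1.25 mM final); secreted IL-1B measured by AlphaLISA after 16 hr, decreased signal indicating inhibition.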
# HT1080NT lethal = kills 2HG-producing HT-1080-NT fibrosarcoma cells. HT-1080-NT fibrosarcoma viability, CellTiter-Glo ATP luminescence, 48 h. AID 686970. Potency, µM (top dose mostly 46.1 µM), actives largely listed as cytotoxic. actives 1.6% (n = 360,000);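 also: NT is the 2HG producing partner of a matched IDH1 knockdown line; nearly all actives have a fitted effect of over 55% in size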
#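 Viability by CellTiter-Glo luminescence after 48 h compound exposure at 37C of HT-1080-NT cells (750/well, RPMI, 5% FBS). % activity scaled between DMSO wells and medium-only wells, then curve-fitted and categorized by curve class.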
# DT40 TDP1 CPT = DT40-hTDP1 cell growth loss with CPT; Potency, µM (series often up to 46.2 µM), usual class: inhibitors; chicken DT40 Tdp1-/-;hTDP1 cells + 20 nM CPT, ATP luminescence, 48 h; actives 12% (n = 420,000); AID 686979; also: nearly all actives have a fitted effect of over 55% in size
#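 Cell growth measured by CellTiter-Glo luminescence after a minimum 48 h, 37 C compound exposure with 20 nM CPT in Tdp1-knockout DT40 cells stably expressing hTDP1, seeded 400/well; qHTS titration format.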
# HT1080 IDH1KD tx = toxicity to HT-1080 IDH1 knockdown cells (counter line); actives 2% (n = 360,000); Potency, µM (doses to about 46.1 µM), hits mostly cytotoxic; HT-1080 IDH1 knockdown viability, ATP luminescence, 48 h
#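 % activity derives from luminescence (CellTiter-Glo), normalised to DMSO and no-cell wells. HT-1080-IDH1KD cells, 750/well, had 48 h compound exposure at 37 °C.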
# TDP1 cell noCPT = qHTS for Inhibitors of human tyrosyl-DNA phosphodiesterase 1 (TDP1): qHTS in cells in absence of CPT; AID 686978, 2013; DT40 Tdp1-/- hTDP1 cells, no CPT, ATP luminescence, 48 h; Potency, µM (highest dose often 46.2 µM), usual class: inhibitors; actives 15% (n = 420,000); also: nearly all actives have a fitted effect of over 55% in size
#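 Luminescent ATP content (CellTiter-Glo) served as the growth readout. Knockout chicken DT40 cells expressing human TDP1 were exposed to compounds without camptothecin for a minimum 48 hr at 37 °C.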
# Numbers stand for hits; n = inactive; u = inconclusive; x = no result given. Most compounds without a hit are left out; they make up all but 19% or so of the library. Unless noted, calls follow the shape of the dose curve; as a rule, active = well fitted curve in the direction sought with a large enough effect; inconclusive = small, poorly fitted or top-dose-only effect, or another doubt; inactive = no such curve, though single readings can be large; an effect the other way counts as inactive or inconclusive.
SMILES,IL1B secr inh,HT1080NT lethal,DT40 TDP1 CPT,HT1080 IDH1KD tx,TDP1 cell noCPT
COc1cc(CNCc2c(C(=O)O)c(C)n(Cc3cccc(Cl)c3)c2C)cc(OC)c1OC,x,x,n,x,n
CN(C(=O)c1ccc(Oc2ccc([N+](=O)[O-])cc2)cc1)C1CCCCC1,n,u,u,n,23.1µM
CCOC(=O)C1=C(C)NC(C)=C(C(=O)OCC)C1c1ccc(Br)o1,-72.0,n,9.2µM,n,23.1µM
CCOc1ccc(CCNC(=O)CCCn2c(=O)c3cccn3c3ccccc32)cc1,x,x,18µM,x,23µM
CCCCN(C(=O)CSc1nn(-c2ccc(F)cc2)c(=S)s1)c1c(N)n(CCCC)c(=O)[nH]c1=O,-71.6,n,u,n,29.1µM
CCc1ccc2c(c1)C1(SC(NC(C)=O)=NN1C(C)=O)C(=O)N2CC (configuration not stated),n,n,n,n,n
O=c1cc(COc2ccc(Cl)cc2Cl)nc2scc(-c3ccccc3)n12,x,x,n,x,n
COc1ccccc1/C=C/[C@@H]1C[C@H]2CN(Cc3cccc(Cl)c3)C(=O)[C@]23CCCN13,n,n,10µM,n,21µM
CCCCC(=O)Nc1ccc(C(=O)NNC(=S)NC(=O)c2ccco2)cc1,n,n,13µM,n,23.1µM
O=C1[C@@H]2Cc3c([nH]c4ccccc34)CN2C(=O)CN1CCCO,n,n,n,n,n
CCC(C)(C)c1ccc(OCCCC[n+]2ccccc2)c(C(C)(C)CC)c1,n,16µM,0.58µM,u,0.012µM
CCc1nc2ccc(C(=O)NCc3ccc4c(c3)OCO4)cn2c1N(CCC(C)C)CCN(C)C,n,21µM,21µM,u,u
COc1cccc2c1OCC(C(=O)OCc1cccnc1)=C2,-53,n,n,n,n
Cc1ccc(Cc2c(C)nc3nc(SCC(=O)NCc4ccco4)nn3c2C)cc1,n,u,3.3µM,2.6µM,4.6µM
Cc1ccccc1N1C(=O)c2sc3nc4c(c(=O)n3c2C1=O)CCC4,n,u,5.8µM,u,18.4µM
O=C(NC1(C(F)(F)F)C(=O)Nc2c1c(=O)[nH]c(=O)n2-c1ccccc1)c1ccccc1 (configuration not stated),x,x,n,x,u
Cc1onc(-c2ccccc2Cl)c1C(=O)OCC(=O)N1CCN(c2ccccc2)CC1,n,n,u,n,16.4µM
N#CCc1c(C#N)c(N)nc(Nc2ccccc2)c1C#N,n,n,n,n,n
Cc1cc(N2CCCCC2)nc2ccc(NC(=O)c3ccc(F)cc3)cc12,x,x,20.6µM,x,14.6µM
O=C(NCCCN1CCOCC1)c1cc2c(=O)[nH]c3ccccc3c2s1,-50,n,u,n,u
COCCN(CC(=O)NC1CCCCC1)C(=O)/C=C/C(=O)c1ccc(OC)cc1O,-101,23µM,2.1µM,u,2.3µM
O=C(O)c1ccccc1[O-].O=C(O)c1ccccc1[O-].[Zn+2],x,x,n,x,n
O=C(NCCN1CCOCC1)/C(=C/c1ccco1)NC(=O)c1ccccc1,n,n,n,n,n
CC(=O)Nc1ccc(S(=O)(=O)NCc2nc(-c3ccc(C)cc3)no2)cc1,n,n,n,n,u
Cc1ccc(C(=O)OCC(=O)Nc2sccc2C(N)=O)cc1NC(=O)c1ccco1,n,n,u,n,6.51µM
SMILES,IL1B secr inh,HT1080NT lethal,DT40 TDP1 CPT,HT1080 IDH1KD tx,TDP1 cell noCPT
CCN(CC(=O)Nc1c(F)cccc1F)C(=O)/C=C/c1ccc(Br)s1,n,n,u,n,n
O=C(c1ccccc1)N1CCOC(O)(c2ccccc2)C1c1ccccc1 (configuration not stated),n,n,u,n,n
N#CC1=C(N)Oc2cc(N)ccc2C1c1ccc(Cl)cc1 (configuration not stated),-74.7,u,n,u,n
Cc1ccc2c(c1)CN(CCNC(=O)c1n[nH]c3c1CCCC3)CC(C)O2 (configuration not stated),x,x,u,x,n
Cc1cn2c(=O)c(C(=O)NCc3ccc4c(c3)OCO4)cnc2s1,n,u,n,n,n
Cc1cc(=O)n2nc(N3CCCC(C(=O)NCCCN4CC(C)CC(C)C4)C3)sc2n1 (configuration not stated),n,n,n,n,n
CCc1nn(C)c(N)c1C,n,n,n,n,n
CCCCOc1ccc(C2c3c(-c4ccccc4O)n[nH]c3C(=O)N2Cc2ccncc2)cc1OC (configuration not stated),x,x,u,x,23µM
Cc1noc(C(=O)N2CC3(C)CC2CC(C)(C)C3)c1Cl (configuration not stated),n,n,u,n,18µM
CC(C)S(=O)(=O)c1oc(-c2cccs2)nc1S(=O)(=O)c1ccc(F)cc1,x,x,0.65µM,x,0.46µM
COc1ccc(C(=O)CN2C3=NCCCN3c3ccccc32)cc1OC,n,n,21µM,n,16µM
Cc1ccc(Cl)cc1NC(=O)CN1C(=O)C(C)(C)c2cc(S(=O)(=O)N3CCCCC3)ccc21,x,x,u,x,23µM
OC(c1ccccc1)(c1ccccc1)C1CCN(CCCOc2ccc(F)cc2)CC1,-53,21µM,u,23µM,u
CN(C)c1ccc(-c2nccc(NCc3ccccc3)n2)cc1,x,x,u,x,16µM
CCC(c1nnnn1C(C)(C)CC)N(CCCN1CCOCC1)Cc1cc2cccc(C)c2[nH]c1=O (configuration not stated),n,n,14.1µM,n,u
Cc1cc(C)c2cc(C#N)c(NCCNC(=O)c3cccnc3)nc2c1,n,n,u,n,u
CCN(CC)c1ccc(NC(=O)CCS(=O)(=O)c2ccc3c(c2)oc(=O)n3C)c(C)c1,x,x,u,x,n
CCN(CC(=O)Nc1c(F)cccc1F)C(=O)c1cccn1C,n,n,n,n,n
CC(Sc1nnc2n1CCCCC2)C(=O)Nc1ccc(S(N)(=O)=O)cc1 (configuration not stated),n,n,n,n,n
COC(=O)c1cnn2c(C(F)(F)F)cc(-c3ccc(F)cc3)nc12,n,u,n,n,n
CCOC(=O)Nc1ccc(C(=O)/C=C/c2ccccc2)cc1,-88.3,u,5.17µM,u,2.59µM
CNC(=S)NCCc1cc2c(OC)ccc(OC)c2[nH]c1=O,n,n,n,n,u
CCCCN(CCCC)CCCNC(=O)C1CC(c2ccc(C(F)(F)F)cc2)=NO1 (configuration not stated),u,n,u,n,u
Cc1cc(C(=O)CSc2nnc(-c3ccc(F)cc3)o2)c(C)n1CC1CCCO1 (configuration not stated),n,n,u,n,20.6µM
Cc1cc(C)nc(-n2nc(C)cc2NC(=O)c2cccc(S(=O)(=O)N(C)C)c2)n1,n,n,n,n,n
